Laboratory results: the supplement of paper PMC11001985

Sequence of UniProt P07942 (P07942 whole entry): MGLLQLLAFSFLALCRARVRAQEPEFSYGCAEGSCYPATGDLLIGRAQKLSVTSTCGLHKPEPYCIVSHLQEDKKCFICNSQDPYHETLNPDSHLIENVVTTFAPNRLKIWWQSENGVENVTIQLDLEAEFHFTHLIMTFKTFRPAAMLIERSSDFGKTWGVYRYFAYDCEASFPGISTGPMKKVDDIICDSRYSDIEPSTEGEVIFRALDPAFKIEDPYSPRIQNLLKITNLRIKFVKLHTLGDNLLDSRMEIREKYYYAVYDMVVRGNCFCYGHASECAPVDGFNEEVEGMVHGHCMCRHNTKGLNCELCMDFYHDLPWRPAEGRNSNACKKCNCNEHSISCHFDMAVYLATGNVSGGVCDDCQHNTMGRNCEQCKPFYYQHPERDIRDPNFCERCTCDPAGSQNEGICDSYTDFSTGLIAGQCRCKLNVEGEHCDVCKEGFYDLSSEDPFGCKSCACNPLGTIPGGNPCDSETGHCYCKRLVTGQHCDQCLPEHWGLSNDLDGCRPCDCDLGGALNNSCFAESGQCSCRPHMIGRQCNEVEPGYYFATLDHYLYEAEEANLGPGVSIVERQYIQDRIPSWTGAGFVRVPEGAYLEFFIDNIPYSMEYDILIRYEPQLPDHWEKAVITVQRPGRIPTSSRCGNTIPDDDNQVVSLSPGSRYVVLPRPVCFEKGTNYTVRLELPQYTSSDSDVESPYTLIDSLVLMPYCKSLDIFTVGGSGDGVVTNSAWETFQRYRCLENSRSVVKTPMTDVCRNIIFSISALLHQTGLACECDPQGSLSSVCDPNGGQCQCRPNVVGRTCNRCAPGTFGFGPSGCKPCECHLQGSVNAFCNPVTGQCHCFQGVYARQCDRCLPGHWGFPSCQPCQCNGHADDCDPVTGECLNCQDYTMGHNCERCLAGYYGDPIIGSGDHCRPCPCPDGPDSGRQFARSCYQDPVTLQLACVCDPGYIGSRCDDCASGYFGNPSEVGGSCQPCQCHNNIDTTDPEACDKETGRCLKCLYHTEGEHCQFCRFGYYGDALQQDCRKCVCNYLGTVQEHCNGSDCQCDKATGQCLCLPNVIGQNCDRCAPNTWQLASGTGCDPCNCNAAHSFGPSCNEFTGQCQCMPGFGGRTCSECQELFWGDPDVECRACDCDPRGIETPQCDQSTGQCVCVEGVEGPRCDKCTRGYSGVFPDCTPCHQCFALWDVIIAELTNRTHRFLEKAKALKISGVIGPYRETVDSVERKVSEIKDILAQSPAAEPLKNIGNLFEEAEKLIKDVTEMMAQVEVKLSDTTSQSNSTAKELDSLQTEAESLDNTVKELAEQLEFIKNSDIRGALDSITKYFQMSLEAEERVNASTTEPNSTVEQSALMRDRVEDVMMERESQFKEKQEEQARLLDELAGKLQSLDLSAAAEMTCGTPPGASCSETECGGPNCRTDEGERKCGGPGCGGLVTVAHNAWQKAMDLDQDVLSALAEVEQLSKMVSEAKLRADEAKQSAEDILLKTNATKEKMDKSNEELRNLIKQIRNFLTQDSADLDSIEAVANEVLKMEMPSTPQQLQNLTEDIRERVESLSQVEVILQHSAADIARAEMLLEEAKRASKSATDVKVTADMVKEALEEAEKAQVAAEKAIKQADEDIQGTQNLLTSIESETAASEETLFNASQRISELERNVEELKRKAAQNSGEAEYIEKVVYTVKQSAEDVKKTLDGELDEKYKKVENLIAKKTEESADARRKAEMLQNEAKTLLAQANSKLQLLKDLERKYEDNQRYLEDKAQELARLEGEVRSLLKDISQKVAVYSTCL
Sequence of UniProt P26639 (P26639 whole entry): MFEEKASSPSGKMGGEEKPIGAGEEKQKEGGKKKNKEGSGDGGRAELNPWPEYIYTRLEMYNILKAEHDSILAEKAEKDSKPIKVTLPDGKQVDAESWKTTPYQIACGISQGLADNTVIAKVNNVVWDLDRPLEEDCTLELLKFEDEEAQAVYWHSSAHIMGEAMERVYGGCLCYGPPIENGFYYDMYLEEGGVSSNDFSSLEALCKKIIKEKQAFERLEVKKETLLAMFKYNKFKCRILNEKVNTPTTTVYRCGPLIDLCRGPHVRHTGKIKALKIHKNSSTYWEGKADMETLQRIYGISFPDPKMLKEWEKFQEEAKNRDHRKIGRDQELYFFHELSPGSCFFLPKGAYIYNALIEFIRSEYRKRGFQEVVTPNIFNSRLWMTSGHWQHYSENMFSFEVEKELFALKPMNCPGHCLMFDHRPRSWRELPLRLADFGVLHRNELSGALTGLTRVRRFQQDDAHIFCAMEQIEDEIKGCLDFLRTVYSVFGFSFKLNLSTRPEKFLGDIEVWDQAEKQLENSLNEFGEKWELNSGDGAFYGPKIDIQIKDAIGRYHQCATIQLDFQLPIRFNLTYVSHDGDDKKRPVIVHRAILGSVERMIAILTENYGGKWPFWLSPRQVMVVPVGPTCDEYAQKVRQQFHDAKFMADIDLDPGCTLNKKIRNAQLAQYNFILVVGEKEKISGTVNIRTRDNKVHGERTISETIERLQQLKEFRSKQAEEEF
Sequence of UniProt P08069 (P08069 whole entry, looked up): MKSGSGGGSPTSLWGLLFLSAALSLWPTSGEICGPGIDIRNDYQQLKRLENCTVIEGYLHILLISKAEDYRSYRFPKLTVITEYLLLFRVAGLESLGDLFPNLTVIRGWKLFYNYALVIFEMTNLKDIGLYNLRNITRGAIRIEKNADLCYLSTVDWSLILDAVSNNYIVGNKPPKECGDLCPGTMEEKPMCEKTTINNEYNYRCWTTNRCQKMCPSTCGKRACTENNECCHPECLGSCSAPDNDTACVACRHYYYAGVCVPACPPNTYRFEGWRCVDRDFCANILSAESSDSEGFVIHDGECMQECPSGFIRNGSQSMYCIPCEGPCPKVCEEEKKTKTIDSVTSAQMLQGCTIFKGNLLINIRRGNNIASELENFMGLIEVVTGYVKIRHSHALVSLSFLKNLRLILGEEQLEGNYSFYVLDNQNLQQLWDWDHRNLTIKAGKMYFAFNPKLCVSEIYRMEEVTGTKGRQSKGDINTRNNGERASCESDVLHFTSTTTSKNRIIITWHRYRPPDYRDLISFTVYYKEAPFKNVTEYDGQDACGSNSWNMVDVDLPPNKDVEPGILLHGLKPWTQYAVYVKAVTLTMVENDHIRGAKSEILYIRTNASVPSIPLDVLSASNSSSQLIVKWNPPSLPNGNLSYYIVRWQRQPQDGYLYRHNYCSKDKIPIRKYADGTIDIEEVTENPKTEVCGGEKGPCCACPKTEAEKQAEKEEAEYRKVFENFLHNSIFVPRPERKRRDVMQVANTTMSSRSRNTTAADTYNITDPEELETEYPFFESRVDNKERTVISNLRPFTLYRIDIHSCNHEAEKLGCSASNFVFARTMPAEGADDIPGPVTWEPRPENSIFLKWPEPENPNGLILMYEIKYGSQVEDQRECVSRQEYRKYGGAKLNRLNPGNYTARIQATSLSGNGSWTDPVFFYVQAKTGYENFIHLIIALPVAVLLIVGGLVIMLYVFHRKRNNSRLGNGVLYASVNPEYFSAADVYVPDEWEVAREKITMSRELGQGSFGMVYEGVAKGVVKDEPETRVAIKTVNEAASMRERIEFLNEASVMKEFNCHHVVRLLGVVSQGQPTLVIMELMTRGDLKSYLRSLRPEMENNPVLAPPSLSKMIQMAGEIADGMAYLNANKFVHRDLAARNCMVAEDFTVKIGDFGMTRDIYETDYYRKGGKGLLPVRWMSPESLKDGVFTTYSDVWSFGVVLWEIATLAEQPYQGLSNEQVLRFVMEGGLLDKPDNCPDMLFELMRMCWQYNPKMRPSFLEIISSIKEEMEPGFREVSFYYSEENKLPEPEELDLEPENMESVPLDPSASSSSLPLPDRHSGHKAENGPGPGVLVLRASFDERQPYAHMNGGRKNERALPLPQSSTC
Sequence of UniProt P06756 (P06756 whole entry): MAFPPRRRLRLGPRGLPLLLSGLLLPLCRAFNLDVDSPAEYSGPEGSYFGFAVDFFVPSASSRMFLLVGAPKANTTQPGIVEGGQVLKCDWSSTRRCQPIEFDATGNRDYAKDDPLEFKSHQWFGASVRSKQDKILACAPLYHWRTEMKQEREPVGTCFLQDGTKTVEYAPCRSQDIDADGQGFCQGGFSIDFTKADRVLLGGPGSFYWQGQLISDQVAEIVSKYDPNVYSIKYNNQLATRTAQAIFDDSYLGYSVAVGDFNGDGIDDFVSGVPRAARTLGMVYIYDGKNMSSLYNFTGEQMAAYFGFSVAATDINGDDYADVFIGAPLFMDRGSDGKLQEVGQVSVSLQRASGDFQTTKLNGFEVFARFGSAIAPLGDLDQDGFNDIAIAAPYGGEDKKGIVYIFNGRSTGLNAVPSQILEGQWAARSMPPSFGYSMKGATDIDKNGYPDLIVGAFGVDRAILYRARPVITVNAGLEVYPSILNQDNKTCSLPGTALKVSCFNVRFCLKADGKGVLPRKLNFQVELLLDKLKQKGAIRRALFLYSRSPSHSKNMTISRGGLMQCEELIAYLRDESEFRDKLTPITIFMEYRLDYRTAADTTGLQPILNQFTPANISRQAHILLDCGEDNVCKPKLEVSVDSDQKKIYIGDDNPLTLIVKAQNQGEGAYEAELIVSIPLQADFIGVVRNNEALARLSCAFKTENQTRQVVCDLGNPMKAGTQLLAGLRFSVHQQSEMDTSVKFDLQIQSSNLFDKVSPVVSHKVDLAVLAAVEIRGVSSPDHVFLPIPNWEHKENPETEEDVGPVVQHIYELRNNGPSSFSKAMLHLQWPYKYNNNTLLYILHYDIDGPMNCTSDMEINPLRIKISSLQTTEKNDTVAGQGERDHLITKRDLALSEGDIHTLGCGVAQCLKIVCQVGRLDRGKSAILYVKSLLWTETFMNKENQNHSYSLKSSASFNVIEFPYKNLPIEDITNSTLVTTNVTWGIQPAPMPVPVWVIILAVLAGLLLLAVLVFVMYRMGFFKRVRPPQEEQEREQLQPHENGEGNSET
Sequence of UniProt P31949 (P31949 whole entry): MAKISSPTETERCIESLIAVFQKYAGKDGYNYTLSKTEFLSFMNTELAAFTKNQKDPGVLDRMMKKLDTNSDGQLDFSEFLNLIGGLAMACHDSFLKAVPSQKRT

Each target was assayed with C#CCNC(=O)CCSSCCC(=O)NCCc1ccc(C=O)c(C=O)c1 (assay: lysine labeling ratio R10:1 (500 µM / 50 µM probe), SILAC-ABPP in living cells; higher = lower intrinsic lysine reactivity toward the probe, active = 2 or less). Settings: HeLa; probe concentrations 500 vs 50 µM.
Procedure, shortened: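 The two probe levels, 50 µM and 500 µM, of an alkyne-tagged, disulfide-linked lysine probe were applied to living light and heavy SILAC HeLa cells in PBS at room temperature, and the labels were run in both forward and reverse orientation. Mixed lysates underwent biotin-azide click chemistry, trypsin digestion, neutravidin capture, DTT release and alkylation before LC-MS/MS on a TIMS-TOF Pro. R is the filtered median high-probe/low-probe MS1 peptide ratio for each lysine, summarised as the median over forward and reverse replicates. Nothing above 20 is reported; such values are set to 20.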
With “PDIA3 (lysine site: K433) (UniProt P30101)” the “lysine labeling ratio R10:1” value was 2.21 (inactive). With “ITGA3 (lysine site: K897) (UniProt P26006)” the “lysine labeling ratio R10:1” value was 1.68 (active). In the case of “P30462 (lysine site: K267) (UniProt P01889)”, the “lysine labeling ratio R10:1” value is reported as 2.91 (inactive). In the case of “DDX5 (lysine site: K284) (UniProt P17844)”, the “lysine labeling ratio R10:1” value is reported as 0.51 (active). With “FLNB (lysine site: K697) (UniProt O75369)” the “lysine labeling ratio R10:1” value was 2.95 (inactive). “TNFRSF10B (lysine site: K72) (UniProt O14763)” was tested, and the “lysine labeling ratio R10:1” value was 3.31 (inactive). UniProt Q15149 (lysine site: K195) was tested, and the “lysine labeling ratio R10:1” value was 4.55 (inactive). For “LAMB1 (lysine site: K1757) (UniProt P07942)”, the “lysine labeling ratio R10:1” value was 5.94 (inactive). UniProt P02533 (lysine site: K297) was tested, and the “lysine labeling ratio R10:1” value was 2.74 (inactive). In the case of “KRT18 (lysine site: K317) (UniProt P05783)”, the “lysine labeling ratio R10:1” value is reported as 7.92 (inactive). With “HMGN2 (lysine site: K18) (UniProt P05204)” the “lysine labeling ratio R10:1” value was 2.09 (inactive). With “AHCY (lysine site: K20) (UniProt P23526)” the “lysine labeling ratio R10:1” value was 1.54 (active). “HNRNPL (lysine site: K302) (UniProt P14866)” was tested, and the “lysine labeling ratio R10:1” value was 1.66 (active). In the case of “CCT7 (lysine site: K320) (UniProt Q99832)”, the “lysine labeling ratio R10:1” value is reported as 2.53 (inactive). For “DSG2 (lysine site: K561) (UniProt Q14126)”, the “lysine labeling ratio R10:1” value was 6.57 (inactive). “THBS1 (lysine site: K919) (UniProt P07996)” was tested, and the “lysine labeling ratio R10:1” value was 1.72 (active). With “IGF1R (lysine site: K887) (UniProt P08069)” the “lysine labeling ratio R10:1” value was 3.44 (inactive). In the case of UniProt Q15149 (lysine site: K2318), the “lysine labeling ratio R10:1” value is reported as 4.26 (inactive). UniProt O95980 (lysine site: K747) was tested, and the “lysine labeling ratio R10:1” value was 1.22 (active). “Q95604 (lysine site: K145) (UniProt P10321)” was tested, and the “lysine labeling ratio R10:1” value was 2.39 (inactive). For “RDX (lysine site: K556) (UniProt P35241)”, the “lysine labeling ratio R10:1” value was 1.52 (active). With “EGFR (lysine site: K487) (UniProt P00533)” the “lysine labeling ratio R10:1” value was 1.61 (active). “NCL (lysine site: K545) (UniProt P19338)” was tested, and the “lysine labeling ratio R10:1” value was 3.2 (inactive). In the case of “PSMA7 (lysine site: K28) (UniProt O14818)”, the “lysine labeling ratio R10:1” value is reported as 2.85 (inactive). In the case of “ITGA2 (lysine site: K821) (UniProt P17301)”, the “lysine labeling ratio R10:1” value is reported as 3.08 (inactive). In the case of “SLC25A4 (lysine site: K245) (UniProt P12235)”, the “lysine labeling ratio R10:1” value is reported as 1.72 (active). With “SPTBN1 (lysine site: K932) (UniProt Q01082)” the “lysine labeling ratio R10:1” value was 3.29 (inactive). In the case of UniProt P26639 (lysine site: K319), the “lysine labeling ratio R10:1” value is reported as 2.46 (inactive). “PSMB1 (lysine site: K204) (UniProt P20618)” was tested, and the “lysine labeling ratio R10:1” value was 2.46 (inactive). In the case of “FLNA (lysine site: K2387) (UniProt P21333)”, the “lysine labeling ratio R10:1” value is reported as 11.9 (inactive). In the case of “HEG1 (lysine site: K1073) (UniProt Q9ULI3)”, the “lysine labeling ratio R10:1” value is reported as 3.38 (inactive). In the case of “CD109 (lysine site: K86) (UniProt Q6YHK3)”, the “lysine labeling ratio R10:1” value is reported as 1.68 (active). With “ATAD3B (lysine site: K505) (UniProt Q5T9A4)” the “lysine labeling ratio R10:1” value was 0.98 (active). In the case of “S100A11 (lysine site: K55) (UniProt P31949)”, the “lysine labeling ratio R10:1” value is reported as 1.54 (active). “PTPRF (lysine site: K1016) (UniProt P10586)” was tested, and the “lysine labeling ratio R10:1” value was 3.97 (inactive). In the case of “LAMB1 (lysine site: K1778) (UniProt P07942)”, the “lysine labeling ratio R10:1” value is reported as 1.01 (active). With “PPIA (lysine site: K31) (UniProt P62937)” the “lysine labeling ratio R10:1” value was 3.16 (inactive). “SPTAN1 (lysine site: K1141) (UniProt Q13813)” was tested, and the “lysine labeling ratio R10:1” value was 17.4 (inactive). In the case of “MLEC (lysine site: K85) (UniProt Q14165)”, the “lysine labeling ratio R10:1” value is reported as 2.36 (inactive). For “ITGAV (lysine site: K338) (UniProt P06756)”, the “lysine labeling ratio R10:1” value was 3.21 (inactive).
